# What was measured:
# Experiment in all cases: DAPPL (digital affinity profiling via proximity ligation, sequencing); 10 mM Tris-HCl pH 7.5, 50 mM NaCl, 1 mM DTT, 4% glycerol, room temperature, 30 min; GST-TFs on glutathione beads, 16-mer random dsDNA library, 0.1% formaldehyde crosslink after washing; high values mean tight binding
# Details in all cases: protein: recombinant; tags: N-terminal GST; dsDNA, one strand shown
# [1] = target: T1, FLI1 (Homo sapiens, UniProt Q01543 1-452)
# T1 sequence: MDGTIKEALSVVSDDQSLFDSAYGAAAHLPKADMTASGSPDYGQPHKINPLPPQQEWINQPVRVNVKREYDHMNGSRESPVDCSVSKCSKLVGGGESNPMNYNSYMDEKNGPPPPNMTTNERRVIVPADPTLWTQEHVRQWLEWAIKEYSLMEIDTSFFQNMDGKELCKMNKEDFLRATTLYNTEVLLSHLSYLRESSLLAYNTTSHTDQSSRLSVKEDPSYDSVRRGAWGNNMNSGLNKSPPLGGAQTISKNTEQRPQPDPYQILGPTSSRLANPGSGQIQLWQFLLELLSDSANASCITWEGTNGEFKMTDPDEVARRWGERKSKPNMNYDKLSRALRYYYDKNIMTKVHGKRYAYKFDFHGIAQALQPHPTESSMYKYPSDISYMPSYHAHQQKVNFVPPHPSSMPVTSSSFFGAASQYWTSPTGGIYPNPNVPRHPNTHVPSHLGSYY
# In short: (§1)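 Pools were built from human transcription factors expressed in yeast as GST fusions, captured on glutathione beads and DNA-barcoded, along with a tag-only sample. Incubation with 200 nmole of a 16-mer random double-stranded DNA library lasted 30 min at room temperature in Tris/NaCl/DTT/glycerol buffer, and was followed by washing, 0.1% formaldehyde crosslinking, proximity ligation, PCR amplification and Illumina NextSeq500 sequencing. Binding signal is the quotient of each hexamer's read frequency for a factor and its frequency for the tag-only sample.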
# [2] = target: T2, ELK1 (Homo sapiens, UniProt P19419 1-428)
# T2 sequence: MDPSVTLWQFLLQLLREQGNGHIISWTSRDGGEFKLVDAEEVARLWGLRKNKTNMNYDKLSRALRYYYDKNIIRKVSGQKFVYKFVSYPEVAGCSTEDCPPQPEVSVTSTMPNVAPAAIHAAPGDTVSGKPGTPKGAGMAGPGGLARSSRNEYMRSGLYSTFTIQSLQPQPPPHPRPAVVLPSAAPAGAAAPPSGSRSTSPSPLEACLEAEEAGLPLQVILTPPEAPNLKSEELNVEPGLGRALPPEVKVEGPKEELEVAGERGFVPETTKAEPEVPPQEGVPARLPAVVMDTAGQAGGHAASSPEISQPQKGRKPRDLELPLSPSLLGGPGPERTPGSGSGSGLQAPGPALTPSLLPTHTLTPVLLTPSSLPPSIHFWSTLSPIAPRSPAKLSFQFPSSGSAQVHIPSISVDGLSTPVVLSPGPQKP
# In short: as §1
# [3] = target: T3, GABPA (Homo sapiens, UniProt Q06546 1-454)
# T3 sequence: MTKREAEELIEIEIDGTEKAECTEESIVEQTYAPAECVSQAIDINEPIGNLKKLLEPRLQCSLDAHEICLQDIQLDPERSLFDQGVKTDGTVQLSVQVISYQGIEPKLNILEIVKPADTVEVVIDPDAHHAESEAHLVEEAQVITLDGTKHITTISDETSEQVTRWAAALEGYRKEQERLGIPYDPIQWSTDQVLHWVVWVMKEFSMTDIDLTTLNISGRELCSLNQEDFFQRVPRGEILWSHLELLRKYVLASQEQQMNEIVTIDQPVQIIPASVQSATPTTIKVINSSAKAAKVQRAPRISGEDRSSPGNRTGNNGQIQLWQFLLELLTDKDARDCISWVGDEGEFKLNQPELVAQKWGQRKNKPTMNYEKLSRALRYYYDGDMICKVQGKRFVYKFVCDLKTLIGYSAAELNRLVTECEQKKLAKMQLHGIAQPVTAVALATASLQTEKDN
# In short: as §1
# [4] = target: ELF1 (Homo sapiens, UniProt P32519 1-619)
# In short: as §1
# [5] = target: T4, EHF (Homo sapiens, UniProt Q9NZC4 1-300)
# T4 sequence: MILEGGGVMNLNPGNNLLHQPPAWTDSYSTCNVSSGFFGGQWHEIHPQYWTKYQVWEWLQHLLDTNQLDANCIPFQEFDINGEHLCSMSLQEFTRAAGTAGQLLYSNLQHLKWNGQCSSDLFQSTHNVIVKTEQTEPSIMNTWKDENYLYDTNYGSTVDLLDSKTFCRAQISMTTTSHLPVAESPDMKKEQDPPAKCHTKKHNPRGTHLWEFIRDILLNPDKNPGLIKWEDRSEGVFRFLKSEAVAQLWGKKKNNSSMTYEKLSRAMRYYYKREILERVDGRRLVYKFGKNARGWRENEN
# In short: as §1
# [6] = target: SPI1 (Homo sapiens, UniProt P17947 1-270)
# In short: as §1
# [7] = target: T5, FEV (Homo sapiens, UniProt Q99581 1-238)
# T5 sequence: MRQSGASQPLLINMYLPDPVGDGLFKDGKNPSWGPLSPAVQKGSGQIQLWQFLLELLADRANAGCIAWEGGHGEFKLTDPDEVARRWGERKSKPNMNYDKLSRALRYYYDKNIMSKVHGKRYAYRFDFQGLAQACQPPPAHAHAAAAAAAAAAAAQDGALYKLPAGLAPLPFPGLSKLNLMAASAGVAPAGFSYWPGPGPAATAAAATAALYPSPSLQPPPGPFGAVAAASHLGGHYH
# In short: as §1
# [8] = target: ETV5 (Homo sapiens, UniProt P41161 1-510)
# In short: as §1
# [9] = target: ELF4 (Homo sapiens, UniProt Q99607 1-663)
# In short: as §1
# [10] = target: T6, ELF3 (Homo sapiens, UniProt P78545 1-371)
# T6 sequence: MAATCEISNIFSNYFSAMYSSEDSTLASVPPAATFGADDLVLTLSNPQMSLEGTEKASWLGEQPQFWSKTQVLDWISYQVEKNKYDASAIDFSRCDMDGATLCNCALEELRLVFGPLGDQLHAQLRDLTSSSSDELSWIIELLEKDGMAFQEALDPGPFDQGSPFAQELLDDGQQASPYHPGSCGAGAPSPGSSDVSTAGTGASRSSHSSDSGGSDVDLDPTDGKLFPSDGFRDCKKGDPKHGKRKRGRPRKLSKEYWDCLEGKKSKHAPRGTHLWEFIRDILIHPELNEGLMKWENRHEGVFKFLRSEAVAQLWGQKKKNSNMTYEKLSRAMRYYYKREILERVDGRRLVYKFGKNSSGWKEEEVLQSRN
# In short: as §1
# [11] = target: ETV1 (Homo sapiens, UniProt P50549 1-477)
# In short: as §1
# [12] = target: T7, ERF (Homo sapiens, UniProt P50548 1-548)
# T7 sequence: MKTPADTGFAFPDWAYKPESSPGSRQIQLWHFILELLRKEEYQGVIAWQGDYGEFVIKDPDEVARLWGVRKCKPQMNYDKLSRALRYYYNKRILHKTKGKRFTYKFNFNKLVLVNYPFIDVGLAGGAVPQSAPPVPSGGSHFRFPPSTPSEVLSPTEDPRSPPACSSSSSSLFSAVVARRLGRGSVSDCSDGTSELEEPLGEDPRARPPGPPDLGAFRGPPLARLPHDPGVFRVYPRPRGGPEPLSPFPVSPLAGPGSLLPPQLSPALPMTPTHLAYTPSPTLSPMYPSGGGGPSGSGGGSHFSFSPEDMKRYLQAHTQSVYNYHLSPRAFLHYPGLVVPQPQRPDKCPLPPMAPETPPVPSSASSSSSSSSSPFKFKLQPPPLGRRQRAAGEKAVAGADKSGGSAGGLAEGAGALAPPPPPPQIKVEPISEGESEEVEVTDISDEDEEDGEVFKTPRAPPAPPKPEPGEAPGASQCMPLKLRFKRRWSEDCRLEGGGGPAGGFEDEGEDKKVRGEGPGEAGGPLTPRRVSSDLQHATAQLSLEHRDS
# In short: as §1
# [13] = target: T8, ETV3L (Homo sapiens, UniProt Q6ZN32 1-361)
# T8 sequence: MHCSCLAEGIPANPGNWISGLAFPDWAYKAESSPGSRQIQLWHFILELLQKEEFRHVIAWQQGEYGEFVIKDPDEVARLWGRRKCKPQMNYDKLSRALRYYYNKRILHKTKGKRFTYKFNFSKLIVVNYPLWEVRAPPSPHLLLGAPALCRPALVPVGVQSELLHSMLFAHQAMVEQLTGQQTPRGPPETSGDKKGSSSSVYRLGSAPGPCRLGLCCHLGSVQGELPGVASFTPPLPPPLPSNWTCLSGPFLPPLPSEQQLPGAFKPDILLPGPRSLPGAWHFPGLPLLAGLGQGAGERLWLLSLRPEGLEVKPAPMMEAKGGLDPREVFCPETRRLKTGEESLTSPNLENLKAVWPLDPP
# In short: as §1
# [14] = target: T9, ETS2 (Homo sapiens, UniProt P15036 1-469)
# T9 sequence: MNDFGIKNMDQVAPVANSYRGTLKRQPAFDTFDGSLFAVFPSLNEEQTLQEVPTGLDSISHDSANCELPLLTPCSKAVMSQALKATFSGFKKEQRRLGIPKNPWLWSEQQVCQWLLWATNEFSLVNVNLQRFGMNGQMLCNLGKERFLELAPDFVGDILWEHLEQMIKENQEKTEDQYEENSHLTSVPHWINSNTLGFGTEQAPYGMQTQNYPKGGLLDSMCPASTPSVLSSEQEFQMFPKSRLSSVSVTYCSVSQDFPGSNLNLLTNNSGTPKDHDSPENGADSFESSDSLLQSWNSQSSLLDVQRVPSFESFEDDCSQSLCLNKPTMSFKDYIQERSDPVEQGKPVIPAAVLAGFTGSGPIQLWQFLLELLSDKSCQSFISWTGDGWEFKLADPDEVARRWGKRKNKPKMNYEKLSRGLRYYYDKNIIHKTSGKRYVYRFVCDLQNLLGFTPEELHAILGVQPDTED
# In short: as §1
# [15] = target: T10, ETV7 (Homo sapiens, UniProt Q9Y603 1-341)
# T10 sequence: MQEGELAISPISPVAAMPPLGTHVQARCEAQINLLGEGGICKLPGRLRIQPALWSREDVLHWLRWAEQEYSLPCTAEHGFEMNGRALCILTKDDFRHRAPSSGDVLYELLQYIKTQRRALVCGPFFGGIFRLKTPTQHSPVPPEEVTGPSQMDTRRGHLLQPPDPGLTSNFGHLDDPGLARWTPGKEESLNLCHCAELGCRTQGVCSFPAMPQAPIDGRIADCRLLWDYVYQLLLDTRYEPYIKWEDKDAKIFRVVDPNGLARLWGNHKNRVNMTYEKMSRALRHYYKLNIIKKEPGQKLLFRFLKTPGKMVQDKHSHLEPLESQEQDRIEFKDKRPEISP
# In short: as §1
# [16] = target: T11, ETV3 (Homo sapiens, UniProt P41162-2 1-143)
# T11 sequence: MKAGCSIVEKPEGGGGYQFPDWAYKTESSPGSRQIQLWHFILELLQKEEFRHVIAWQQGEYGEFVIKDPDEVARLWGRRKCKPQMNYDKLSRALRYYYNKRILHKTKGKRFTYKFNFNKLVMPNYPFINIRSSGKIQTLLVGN
# In short: as §1
# [17] = target: ETV6 (Homo sapiens, UniProt P41212 1-452)
# In short: as §1
# Chain of ETV5 (P41161 whole entry): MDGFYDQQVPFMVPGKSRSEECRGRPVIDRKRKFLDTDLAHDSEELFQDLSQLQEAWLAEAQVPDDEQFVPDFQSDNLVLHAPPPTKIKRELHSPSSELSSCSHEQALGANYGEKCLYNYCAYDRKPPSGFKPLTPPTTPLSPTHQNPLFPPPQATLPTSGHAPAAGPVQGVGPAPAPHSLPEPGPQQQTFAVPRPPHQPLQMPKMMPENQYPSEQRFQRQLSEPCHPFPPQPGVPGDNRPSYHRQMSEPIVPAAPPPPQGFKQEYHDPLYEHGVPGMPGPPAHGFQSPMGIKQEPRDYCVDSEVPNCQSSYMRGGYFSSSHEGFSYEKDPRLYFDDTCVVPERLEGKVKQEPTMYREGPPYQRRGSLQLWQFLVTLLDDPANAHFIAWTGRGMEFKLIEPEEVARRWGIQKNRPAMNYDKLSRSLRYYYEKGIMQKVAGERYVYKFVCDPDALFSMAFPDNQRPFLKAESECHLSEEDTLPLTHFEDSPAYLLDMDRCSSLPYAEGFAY
# Chain of ELF4 (Q99607 whole entry): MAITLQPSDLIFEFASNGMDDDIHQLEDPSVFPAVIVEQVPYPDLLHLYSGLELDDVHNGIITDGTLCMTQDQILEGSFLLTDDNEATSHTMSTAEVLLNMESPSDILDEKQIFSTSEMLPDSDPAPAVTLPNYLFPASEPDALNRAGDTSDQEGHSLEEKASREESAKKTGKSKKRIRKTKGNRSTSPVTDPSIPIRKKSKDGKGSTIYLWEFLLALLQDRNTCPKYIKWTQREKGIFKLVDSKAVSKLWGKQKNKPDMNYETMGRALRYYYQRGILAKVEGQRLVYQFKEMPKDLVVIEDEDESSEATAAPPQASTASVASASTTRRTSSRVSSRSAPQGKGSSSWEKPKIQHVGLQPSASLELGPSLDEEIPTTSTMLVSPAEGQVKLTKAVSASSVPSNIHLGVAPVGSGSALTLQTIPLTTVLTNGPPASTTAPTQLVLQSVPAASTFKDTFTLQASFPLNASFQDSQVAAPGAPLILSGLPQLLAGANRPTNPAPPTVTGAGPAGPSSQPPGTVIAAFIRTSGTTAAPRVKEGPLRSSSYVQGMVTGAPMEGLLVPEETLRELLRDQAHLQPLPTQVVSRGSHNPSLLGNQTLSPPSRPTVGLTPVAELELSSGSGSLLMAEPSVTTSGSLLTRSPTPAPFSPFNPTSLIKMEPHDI
# Chain of ETV1 (P50549 whole entry): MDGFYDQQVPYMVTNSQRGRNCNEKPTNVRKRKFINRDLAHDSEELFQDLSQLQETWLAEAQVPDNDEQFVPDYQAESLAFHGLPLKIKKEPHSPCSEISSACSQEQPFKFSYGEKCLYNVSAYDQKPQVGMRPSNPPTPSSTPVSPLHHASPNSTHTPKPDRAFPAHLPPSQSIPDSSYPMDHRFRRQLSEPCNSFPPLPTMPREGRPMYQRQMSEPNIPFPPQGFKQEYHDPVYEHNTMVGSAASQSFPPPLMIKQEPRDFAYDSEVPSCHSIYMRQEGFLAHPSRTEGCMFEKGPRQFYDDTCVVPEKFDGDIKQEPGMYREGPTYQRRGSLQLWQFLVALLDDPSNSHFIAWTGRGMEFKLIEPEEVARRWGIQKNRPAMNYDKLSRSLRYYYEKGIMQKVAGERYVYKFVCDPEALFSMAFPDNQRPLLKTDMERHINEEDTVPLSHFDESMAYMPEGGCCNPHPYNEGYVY
# Chain of ELF1 (P32519 whole entry): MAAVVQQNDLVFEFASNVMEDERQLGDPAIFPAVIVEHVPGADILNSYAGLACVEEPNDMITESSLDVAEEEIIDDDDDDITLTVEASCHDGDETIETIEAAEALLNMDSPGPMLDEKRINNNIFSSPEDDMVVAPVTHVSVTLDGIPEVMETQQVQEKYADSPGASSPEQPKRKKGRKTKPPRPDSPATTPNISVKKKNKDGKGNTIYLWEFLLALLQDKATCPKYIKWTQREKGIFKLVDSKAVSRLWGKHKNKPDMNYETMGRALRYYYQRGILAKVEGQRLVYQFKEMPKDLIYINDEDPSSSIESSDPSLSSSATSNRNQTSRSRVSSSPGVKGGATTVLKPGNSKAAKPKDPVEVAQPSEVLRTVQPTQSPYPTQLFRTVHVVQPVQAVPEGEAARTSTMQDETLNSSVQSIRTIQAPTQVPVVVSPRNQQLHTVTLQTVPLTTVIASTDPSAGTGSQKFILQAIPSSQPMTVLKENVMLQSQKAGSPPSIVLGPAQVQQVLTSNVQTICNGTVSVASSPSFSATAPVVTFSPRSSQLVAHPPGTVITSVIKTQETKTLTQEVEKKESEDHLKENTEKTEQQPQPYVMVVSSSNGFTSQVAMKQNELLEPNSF
# Chain of ETV6 (P41212 whole entry): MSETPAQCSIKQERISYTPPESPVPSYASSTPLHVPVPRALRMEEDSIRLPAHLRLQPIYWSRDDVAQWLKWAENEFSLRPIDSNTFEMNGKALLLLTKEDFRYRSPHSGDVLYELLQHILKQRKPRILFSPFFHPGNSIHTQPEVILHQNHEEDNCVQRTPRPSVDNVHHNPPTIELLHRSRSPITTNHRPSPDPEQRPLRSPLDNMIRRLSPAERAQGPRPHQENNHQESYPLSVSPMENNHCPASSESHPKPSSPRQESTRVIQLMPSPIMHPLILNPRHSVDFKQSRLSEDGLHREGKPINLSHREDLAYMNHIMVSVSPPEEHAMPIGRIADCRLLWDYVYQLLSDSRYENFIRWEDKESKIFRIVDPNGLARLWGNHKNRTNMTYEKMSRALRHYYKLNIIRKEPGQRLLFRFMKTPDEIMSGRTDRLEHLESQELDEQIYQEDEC
sequence,measurement,setting,value
TGCGGC,binding signal,[1],"1.06 fold enrichment (6-mer frequency, TF over GST control)"
same,binding signal,[2],"1.04 fold enrichment (6-mer frequency, TF over GST control)"
same,binding signal,[3],"1.09 fold enrichment (6-mer frequency, TF over GST control)"
same,binding signal,[4],"1.05 fold enrichment (6-mer frequency, TF over GST control)"
same,binding signal,[5],"1.07 fold enrichment (6-mer frequency, TF over GST control)"
same,binding signal,[6],"1.11 fold enrichment (6-mer frequency, TF over GST control)"
same,binding signal,[7],"1.02 fold enrichment (6-mer frequency, TF over GST control)"
same,binding signal,[8],"1.06 fold enrichment (6-mer frequency, TF over GST control)"
same,binding signal,[9],"1.13 fold enrichment (6-mer frequency, TF over GST control)"
same,binding signal,[10],"1.33 fold enrichment (6-mer frequency, TF over GST control)"
same,binding signal,[11],"1.08 fold enrichment (6-mer frequency, TF over GST control)"
same,binding signal,[12],"1.14 fold enrichment (6-mer frequency, TF over GST control)"
same,binding signal,[13],"1.03 fold enrichment (6-mer frequency, TF over GST control)"
same,binding signal,[14],"1.05 fold enrichment (6-mer frequency, TF over GST control)"
same,binding signal,[15],"1.07 fold enrichment (6-mer frequency, TF over GST control)"
same,binding signal,[16],"1.03 fold enrichment (6-mer frequency, TF over GST control)"
same,binding signal,[17],"1 fold enrichment (6-mer frequency, TF over GST control)"

# From PMC7862700, “An all-to-all approach to the identification of sequence-specific readers for epigenetic DNA modifications on cytosine”
